Reference: PubChem BioAssay AID1851 (National Center for Advancing Translational Sciences (NCATS), 2009)
Values joined by “and” are separate entries in the source; they are usually repeats but may differ in a detail not shown here. Identical values can stand only once. Screen size: about 16,000 compounds; about 2,600 (16%) were called active. Inconclusive results (about 20%) are left out. Calls follow the shape of the dose curve; as a rule, active = well fitted curve in the direction sought with a large enough effect; inconclusive = small, poorly fitted or top-dose-only effect, or effect the other way; inactive = no such curve, though single readings can be large or run the other way. These entries were drawn from the full list.

Target: Cytochrome P450 2D6 (Homo sapiens) (UniProt P10635)
Sequence (P10635 whole entry, looked up): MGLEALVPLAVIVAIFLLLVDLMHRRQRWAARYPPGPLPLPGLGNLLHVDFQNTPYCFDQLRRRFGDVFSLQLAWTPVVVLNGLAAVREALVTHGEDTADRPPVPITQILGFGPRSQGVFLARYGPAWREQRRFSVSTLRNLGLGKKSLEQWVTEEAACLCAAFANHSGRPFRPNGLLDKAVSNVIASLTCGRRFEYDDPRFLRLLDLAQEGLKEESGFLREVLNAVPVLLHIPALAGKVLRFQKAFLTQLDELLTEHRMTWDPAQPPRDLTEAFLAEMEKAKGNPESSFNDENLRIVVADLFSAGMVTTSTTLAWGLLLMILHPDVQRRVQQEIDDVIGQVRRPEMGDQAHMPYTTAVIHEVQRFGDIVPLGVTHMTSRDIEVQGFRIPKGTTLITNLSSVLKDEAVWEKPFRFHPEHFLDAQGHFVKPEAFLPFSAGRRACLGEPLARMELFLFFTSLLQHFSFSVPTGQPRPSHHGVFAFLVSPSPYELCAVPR
Test: Cytochrome panel assay with activity outcomes
Conditions: recombinant CYP, pro-luciferin dealkylation, luminescence, p450-cyp2d6; series mostly up to 57.1 µM
% is scaled to controls: 0 for no effect and ±100 for the full control effect.

| SMILES | AC50 | activity, negative = inhibition |
| --- | --- | --- |
| CCOC(=O)C1CCCN(S(=O)(=O)c2ccccc2)C1 (configuration not stated) | inactive | – |
| Cc1nc2ccc(NC(=O)Nc3ccnc4cccnc34)cc2o1 | 10 µM (active) | – |
| Clc1ccc(SCc2cc(-c3ccccc3)no2)cc1 | inactive | – |
| Cc1noc(NS(=O)(=O)c2ccc(N)cc2)c1C | inactive | – |
| COc1ccc(NC(=O)CSc2nnc(Cc3cccn3C)n2CCc2ccccc2)c(OC)c1 | 3.98 µM (active) | – |
| Cc1cccc(C(=O)NN(C)c2nc(-c3ccccc3)nnc2C(F)(F)F)c1 | inactive | – |
| C=CC(C)(C)c1[nH]c2ccccc2c1C1=C(O)C(=O)C(c2c[nH]c3c(CC=C(C)C)cccc23)=C(O)C1=O | 0.00631 µM (active) | – |
| CCc1ccc(C2=Nn3c(nnc3-c3cccs3)SC2)cc1 | 2.82 µM (active) | – |
| Cc1onc(-c2c(F)cccc2Cl)c1C(=O)N[C@H]1C(=O)N2[C@H]1SC(C)(C)[C@H]2C(=O)O | inactive | – |
| CSc1nc2c(c(C(F)(F)F)n1)CC(C)CC2 (configuration not stated) | inactive | – |
| CC(C)[C@@H](OCc1ccccc1)[C@H](C)/C=N\O[C@@H](C)c1cn([C@H](CO)Cc2ccccc2)nn1 | – | -24.2% [at 11.4 µM] (inactive) and -19.2% [at 11.4 µM] (inactive) |
| C1=C(CN2CCOCC2)COc2c1cccc2OC[C@@H]1CNCCO1 | inactive | – |
| COc1ccc(C(=O)Nc2cc(Cl)ccc2OC(=O)c2ccc(OC)cc2)cc1 | inactive | – |
| Cc1[nH]nc(-c2ccc(OCc3cnn(-c4ccccc4)c3)cc2O)c1Oc1ccccc1F | 11.2 µM (active) | – |
| Cc1nnc(-c2cnn(-c3ccccc3)c2N)n1Cc1ccccc1 | inactive | – |
| N#C/C(=C/c1ccc(N2CCCC2)c([N+](=O)[O-])c1)c1nc2ccccc2[nH]1 | 0.2 µM (active) | – |
| CC(C(=O)NC1CCCC1)N(C(=O)c1snc(C(N)=O)c1N)c1ccc2c(c1)OCCO2 (configuration not stated) | 14.1 µM (active) | – |
| Cc1cc(C)c2c(-n3cccc3)n[nH]c2n1 | 25.1 µM (active) | – |
| O=C(O)CNC(=O)c1ccccc1O | – | 7.44% [at 11.4 µM] (inactive) |
| O=C(NNC(=O)C1CC(c2cccnc2)=NO1)Nc1cccc(F)c1 (configuration not stated) | inactive | – |
| CN(C)Cc1ccccc1-c1nc(N(C)C)c2ccccc2n1 | 2.51 µM (active) | – |
| Cc1ccccc1-c1nc(-c2ccc(NC(=O)c3cccs3)cc2)no1 | inactive | – |

| SMILES | AC50 | activity, negative = inhibition |
| --- | --- | --- |
| O=C(O)c1c(Br)c(Br)c(Br)c(Br)c1C1c2ccc(O)cc2Oc2cc(O)ccc21 | – | -6.23% [at 11.4 µM] (inactive) |
| O=c1cnc2cnc(N3CCNCC3)nc2n1Cc1ccc(F)cc1 | inactive | – |
| Nc1ccc(Nc2ccccc2)cc1 | inactive | – |
| CCCCOc1ccc(C(=O)NCc2ccco2)cc1 | inactive | – |
| COc1ccc(C(=O)N2CCC[C@@]3(CCN(C(=O)NC(C)C)C3)C2)cc1 | inactive | – |
| O=C(c1ccccc1)c1ccc2n1CC[C@H]2C(=O)O | inactive | – |
| COC(=O)C(NS(=O)(=O)c1ccc(NC(C)=O)cc1)C(C)C (configuration not stated) | inactive | – |
| Cc1nc2ccc(S(=O)(=O)NC(CC(C)C)C(=O)O)cc2s1 (configuration not stated) | inactive | – |
| C=C(C)COc1ccc2c(c1)CCC1C2CC[C@]2(C)C(=O)/C(=N/O)CC12 (some centres not stated) | – | 14.1% [at 11.4 µM] (inactive) |
| CCCn1nnnc1NC(=O)c1ccc(C)cc1Cl | inactive | – |
| O=C(O)[C@@H](O)[C@@H](O)[C@@H](O)[C@@H](O)C(=O)O (tested in a mixture with another compound) | inactive | – |
| Cn1c(=O)c2[nH]cnc2n(C)c1=O | inactive | – |
| CCNc1ncc2nc(-c3cc(F)cc(F)c3)c(=O)n(CCC#N)c2n1 | 0.0631 µM (active) | – |
| CN[C@]1(C)[C@H]2CC[C@@H](C2)C1(C)C | inactive | – |
| N#CCCn1c(=O)cnc2cnc(Oc3ccccc3)nc21 | inactive | – |
| Cc1cc(C)nc(NN2C(=O)/C(=C/c3ccccc3)SC2=S)n1 | inactive | – |
| Cc1ccc(C)c(-c2cc(C(=O)Nc3nccs3)c3ccccc3n2)c1 | inactive | – |
| C[C@@](N)(Cc1ccc(O)cc1)C(=O)O | inactive | – |
| O=C(Oc1ccccc1[N+](=O)[O-])c1cccnc1 | inactive | – |
| CCOc1cc(CC(=O)N[C@@H](CC(C)C)c2ccccc2N2CCCCC2)ccc1C(=O)O | inactive | – |
| Cc1cccc(Oc2coc3cc(OC(=O)c4cc5ccccc5oc4=O)ccc3c2=O)c1 | inactive | – |
| COc1ccc(N(C(=O)Cn2nnc3ccccc32)C2(C(=O)NC3CCCC3)CCCCC2)cc1 | 11.2 µM (active) | – |

| SMILES | AC50 | activity, negative = inhibition |
| --- | --- | --- |
| O=C(O)/C=C1\NC(=O)c2ccccc21 | inactive | – |
| COc1ccc(C(=O)Nc2ccc3c(c2)nc(CN2CCN(C(C)=O)CC2)n3C)cc1 | inactive | – |
| Cc1ccc(NC(=O)/C(=C\c2cccnc2)NC(=O)c2ccco2)cc1 | inactive | – |
| Cc1ccc(/C=N/n2cnnc2)s1 | inactive | – |
| COc1ccc(-n2c(=O)c(-c3ccc(F)cc3)nc3cncnc32)cc1 | inactive | – |
| CC(C)CN1CCCC2(CCN(C(=O)c3cnccn3)CC2)C1 | inactive | – |
| COc1ccc(-c2nc3cnc(N(C)C)nc3n(CCc3ccccc3)c2=O)cc1 | inactive | – |
| C=CCc1cccc2cc(C(=O)N(CC)CC)c(=O)oc12 | inactive | – |
| CC(=O)N1CCC2(CCCN(C(=O)Nc3cccc(F)c3)C2)CC1 | inactive | – |
| Cc1ccc([C@@H](O)c2cnc(C)n2Cc2ccccc2)cc1 | 0.631 µM (active) | – |
| O=C(Nc1cccc2ccccc12)/C(=C/c1ccc([N+](=O)[O-])cc1)NC(=O)c1ccccc1 | inactive | – |
| CCN(CC)CCOc1ccc(/C(=C(\Cl)c2ccccc2)c2ccccc2)cc1 | 5.01 µM (active) | – |
| COC(=O)C1=CO[C@@H](C)[C@H]2CN3CCc4c([nH]c5ccccc45)[C@@H]3C[C@H]12 | 0.002 µM (active) | – |
| O=C(COc1ccc([N+](=O)[O-])cc1)NN=C1CCCC1 | inactive | – |
| CN1CCN(CCCNC(=O)C2CCN(c3nnc(-n4cccc4)s3)CC2)CC1 | inactive | – |
| COc1ccccc1/C=N/NC(=O)CC(=O)Nc1ccc(Cl)c(Cl)c1 | 28.2 µM (active) | – |
| N[C@@H](Cc1ccc(O)c(O)c1)C(=O)O | inactive | – |
| Cc1ccc(NC(=O)CN2C(=O)N/C(=C/c3ccc(C)o3)C2=O)cc1 | inactive | – |
| COC(=O)[C@H]1C[C@@H]1[C@H](NC(=O)c1ccccc1)c1ccccc1 | inactive | – |
| COc1ccccc1CN1CC[C@@]2(CCCN(C(C)=O)C2)C1 | 3.16 µM (active) | – |
| O=C(O)CCC(=O)N1CCN(c2ccccn2)CC1 | inactive | – |
| Cc1cccc(Oc2coc3cc(OC(=O)c4cccs4)ccc3c2=O)c1 | inactive | – |

| SMILES | AC50 | activity, negative = inhibition |
| --- | --- | --- |
| Cc1sc(NC(=O)C2C3CCC(O3)C2C(=O)O)c(C(=O)OC(C)C)c1-c1ccc(Cl)cc1 (configuration not stated) | inactive | – |
| CCC(=O)[C@@]1(C)[C@H](C)C[C@@H]2[C@@H]3CCC4=CC(=O)C=C[C@@]4(C)[C@H]3[C@H](O)C[C@]21C | inactive | – |
| COc1ccc(-c2coc3cc(OC)cc(O)c3c2=O)cc1 | 0.0355 µM (active) | – |
| CCCS(=O)(=O)N1CCN(CC2CC=CCC2)CC1 (configuration not stated) | 1.12 µM (active) | – |
| COc1ccc(OC)c(NC(=O)c2c3c(nc4ccccc24)CCC3)c1 | inactive | – |
| Cc1oc(-c2ccccc2Cl)nc1CSCC(=O)NC1CC1 | inactive | – |
| COc1ccc(CNc2ncncc2-c2ccccc2CN(C)C)c(OC)c1 | 2.51 µM (active) | – |
| CCN(CC)c1ccc(C(=O)OCc2cc(=O)oc3cc(O)ccc23)cc1 | inactive | – |
| O=C(c1cccc(F)c1)N1CCC[C@@]2(CCN(c3ccccc3)C2)C1 | inactive | – |
| Cc1ccccc1NC(=S)NN1CCN(C)CC1 | inactive | – |
| [O-][n+]1c(CN2CCCCC2)nc2cccc3c2c1-c1ccccc1-3 | – | -13.1% [at 11.4 µM] (inactive) |
| COc1cc(NC(=O)c2c(F)cccc2F)nc(OC)n1 | inactive | – |
| NCCCCNCCCN | inactive | – |
| COC(=O)c1ccc(C(=O)OC)c(NC(=S)N2CCN(c3ccccc3)CC2)c1 | inactive | – |
| Cc1ccc(C(=O)NC(=S)N2CC(C)OC(C)C2)cc1[N+](=O)[O-] (configuration not stated) | inactive | – |
| O=C(C[C@@H]1C=Cc2ccccc2N1C(=O)c1ccccc1)c1ccccc1 | – | -16.3% [at 11.4 µM] (inactive) |
| CN(C)[C@H]1C(=O)C(C(=O)NCN2CCCC2)=C(O)[C@]2(O)C(=O)C3=C(O)c4c(O)cccc4[C@](C)(O)[C@H]3C[C@H]12 | – | -10.6% [at 11.4 µM] (inactive) |
| COc1cc(N=c2ssnc2Cl)cc(OC)c1OC | 3.16 µM (active) | – |
| CCCC(O)(CCC)C(=O)NN1CCCCC1 | inactive | – |
| CS(=O)(=O)Nc1ccc([N+](=O)[O-])cc1Oc1ccccc1 | inactive | – |
| CCc1cc2c(nc1CC)CCN(CC/C(C)=N/O[C@@H](C)c1cn([C@H](CO)Cc3ccccc3)nn1)C2 | – | 2.14% [at 11.4 µM] (inactive) |
